Test results taken from PubChem BioAssay.
Records with an inconclusive call do not appear. Activity calls are given as the source filed them.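 How the source made its calls, unless noted: active means binding below the plate cutoff, the plate median minus 3 SD, with a reading above zero; inconclusive means below the plate cutoff but reading exactly zero; inactive means the rest.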

Legend:
[1] = rapamycin-like changes in RPL19A-GFP expression – cell-based, S. cerevisiae, multiplex flow cytometry, primary screen (AID 1862; in the data active means percent of DMSO control GFP below about 86%;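 further: lower values mimic rapamycin by blocking the RPL19A rise seen in DMSO cells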); conditions: S. cerevisiae RPL19A-GFP strain, flow cytometry fluorescence, 3 h; at 10 µM; stronger effect = lower value
[2] = TOR pathway GLN3 branch reporter MEP2-GFP changes – S. cerevisiae, multiplex flow cytometry, primary screen (AID 1867;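 active means GFP response, as percent of the DMSO control, above the screen-wide mean plus 3 SD, about 139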;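 further: median GFP channel fluorescence of barcode-gated MEP2-GFP cells measured by flow cytometry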); conditions: S. cerevisiae MEP2-GFP strain, 3 h, at 10 µM, stronger effect = higher value, 100% means same as DMSO wells
[3] = TOR pathway RTG branch CIT2 reporter changes – S. cerevisiae, GFP fusion, multiplex flow cytometry, primary screen (AID 1870;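 active means percent response above a set limit, the screen-wide mean plus 3 SD, cut at about 130% in these data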;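 further: barcoded CIT2-GFP strain pooled with four other GFP strains with rapamycin as positive control; median GFP fluorescence per well over plate mean of DMSO wells so 100% = DMSO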); conditions: S. cerevisiae CIT2-GFP expression, 3 h, at 10 µM, stronger effect = higher value
[4] = TOR pathway LAP4-GFP level changes – S. cerevisiae, multiplex flow cytometry, primary screen (AID 1873;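 active means GFP signal, as percent of the solvent control, above the screen mean plus 3 SD, about 149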); conditions: S. cerevisiae LAP4-GFP expression, 3 h, at 10 µM, stronger effect = higher value
[5] = yeast AGP1-GFP level changes, GLN3 branch – cell-based, multiplex flow cytometry, S. cerevisiae, primary screen (AID 1887;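 active means GFP signal above the screen-wide mean plus 3 SD, that is over about 124.5% of the solvent control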;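 further: AGP1-GFP fusion strain of S. cerevisiae within a five-strain barcoded multiplex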); conditions: 3 h, at 10 µM, stronger effect = higher value
[6] = reduced mouse 2C T cell binding to pMHC/ICAM-1 vesicles – MLPCN validation set, flow cytometry, LFA-1/ICAM-1 modulator project, pilot screen (AID 2523;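 active means response below a set limit, under 55% cells CD8-positive and vesicle-bound, and CD8 cells' 90th-percentile brightness under 279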;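 on vesicle binding response: mean PE anti-B7-1 fluorescence of CD8+ cells relative to row control; 100% = QL9-loaded vesicles with DMSO vehicle in the same plate row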); conditions: 2C mouse CD8+ T cells, at 7 µM, stronger effect = lower value; double positive events: measured here: CD8+/vesicle+ event percentage
[7] = target: Integrin beta-1 (Homo sapiens) + Integrin alpha-4 (Homo sapiens) (UniProt P13612+P05556); experiment: alpha4beta1 integrin LIBS antibody binding reduction – U937 cells, HUTS-21 mAb, flow cytometry, validation set, VLA-4 allosteric modulator project, pilot screen (AID 2674;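 active means inhibition above 50%, about 3 SD of the validation set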;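 further: antibody binding induced by the VLA-4 ligand LDV present at three times its Kd; 0% = LDV ligand with antibody and no compound and 100% = antibody without LDV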); conditions: HUTS-21 LIBS mAb binding, at 6.7 µM, stronger effect = higher value, binding induced by LDV ligand
Integrin beta-1 (Homo sapiens) + Integrin alpha-4 (Homo sapiens), sequence (P05556 whole entry, looked up): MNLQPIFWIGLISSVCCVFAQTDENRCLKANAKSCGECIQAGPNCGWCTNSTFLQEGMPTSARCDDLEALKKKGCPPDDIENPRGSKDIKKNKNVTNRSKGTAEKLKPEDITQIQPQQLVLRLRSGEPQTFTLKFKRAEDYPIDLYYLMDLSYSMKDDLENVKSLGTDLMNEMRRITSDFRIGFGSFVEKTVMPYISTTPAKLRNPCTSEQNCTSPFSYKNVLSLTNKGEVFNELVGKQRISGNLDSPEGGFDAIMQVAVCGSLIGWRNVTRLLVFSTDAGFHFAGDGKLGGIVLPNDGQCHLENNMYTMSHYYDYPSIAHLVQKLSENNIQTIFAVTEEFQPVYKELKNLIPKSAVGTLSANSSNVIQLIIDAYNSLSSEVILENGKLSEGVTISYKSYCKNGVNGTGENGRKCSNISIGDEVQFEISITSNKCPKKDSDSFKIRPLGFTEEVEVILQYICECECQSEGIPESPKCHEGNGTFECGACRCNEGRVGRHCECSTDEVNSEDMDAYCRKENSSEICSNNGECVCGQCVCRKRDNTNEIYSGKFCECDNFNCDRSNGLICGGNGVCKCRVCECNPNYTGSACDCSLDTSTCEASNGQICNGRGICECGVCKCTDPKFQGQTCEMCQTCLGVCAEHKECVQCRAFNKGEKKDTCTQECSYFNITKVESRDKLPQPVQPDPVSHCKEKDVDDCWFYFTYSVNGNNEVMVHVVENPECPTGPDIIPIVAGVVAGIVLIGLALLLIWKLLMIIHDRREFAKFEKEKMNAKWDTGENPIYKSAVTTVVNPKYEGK
Integrin beta-1 (Homo sapiens) + Integrin alpha-4 (Homo sapiens), sequence (P13612 whole entry, looked up): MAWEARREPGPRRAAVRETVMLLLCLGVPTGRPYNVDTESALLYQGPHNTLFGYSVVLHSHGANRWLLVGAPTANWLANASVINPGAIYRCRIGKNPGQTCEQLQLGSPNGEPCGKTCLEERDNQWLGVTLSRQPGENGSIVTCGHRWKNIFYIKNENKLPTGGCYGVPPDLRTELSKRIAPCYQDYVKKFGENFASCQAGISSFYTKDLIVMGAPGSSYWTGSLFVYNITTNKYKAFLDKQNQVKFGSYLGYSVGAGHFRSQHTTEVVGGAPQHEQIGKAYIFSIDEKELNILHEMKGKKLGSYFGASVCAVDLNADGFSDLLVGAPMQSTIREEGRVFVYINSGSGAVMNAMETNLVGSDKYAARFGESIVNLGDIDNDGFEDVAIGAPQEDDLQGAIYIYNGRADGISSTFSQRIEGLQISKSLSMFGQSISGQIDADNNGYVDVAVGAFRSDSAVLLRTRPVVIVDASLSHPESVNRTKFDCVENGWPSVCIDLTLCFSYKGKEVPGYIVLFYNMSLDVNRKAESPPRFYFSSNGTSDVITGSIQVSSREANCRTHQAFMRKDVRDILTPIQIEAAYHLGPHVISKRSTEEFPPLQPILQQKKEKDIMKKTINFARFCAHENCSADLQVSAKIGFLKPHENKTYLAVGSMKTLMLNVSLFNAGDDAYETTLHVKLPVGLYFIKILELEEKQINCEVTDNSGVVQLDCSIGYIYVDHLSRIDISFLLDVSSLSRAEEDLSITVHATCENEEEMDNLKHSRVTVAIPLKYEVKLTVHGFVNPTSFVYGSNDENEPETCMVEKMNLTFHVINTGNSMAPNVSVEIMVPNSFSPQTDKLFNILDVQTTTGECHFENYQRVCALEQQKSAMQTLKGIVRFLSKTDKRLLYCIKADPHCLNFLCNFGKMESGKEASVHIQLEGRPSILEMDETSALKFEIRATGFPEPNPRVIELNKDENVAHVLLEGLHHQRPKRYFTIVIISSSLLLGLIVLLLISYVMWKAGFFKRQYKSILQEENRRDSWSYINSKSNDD

[8] = calorie-restriction mimetic ROS inhibitors, yeast – validation compound set, pilot screen (AID 2706;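 active means superoxide response below 65% of plate, a cut near 3 SD across the whole screen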;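 further: yeast exposed to compound for one week at 30 degrees C before staining; 100% = mean of all compound wells on the same plate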); conditions: S. cerevisiae aging, superoxide DHE fluorescence; at 10 µM; stronger effect = lower value
[9] = target: Beta-adrenergic receptor kinase 1 (Homo sapiens) (UniProt P25098); experiment: GRK2 binders displacing RNA aptamer, biochemical, validation, human GRK2, bead flow cytometry (AID 488806;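 active means aptamer binding inhibition above 30%, about 3 SD of noise from non-fluorescent compounds; inactive means inhibition at or below 30%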); conditions: bead-bound GRK2, FAM-aptamer displacement, at 10 µM, stronger effect = higher value
Beta-adrenergic receptor kinase 1 (Homo sapiens), sequence (P25098 whole entry, looked up): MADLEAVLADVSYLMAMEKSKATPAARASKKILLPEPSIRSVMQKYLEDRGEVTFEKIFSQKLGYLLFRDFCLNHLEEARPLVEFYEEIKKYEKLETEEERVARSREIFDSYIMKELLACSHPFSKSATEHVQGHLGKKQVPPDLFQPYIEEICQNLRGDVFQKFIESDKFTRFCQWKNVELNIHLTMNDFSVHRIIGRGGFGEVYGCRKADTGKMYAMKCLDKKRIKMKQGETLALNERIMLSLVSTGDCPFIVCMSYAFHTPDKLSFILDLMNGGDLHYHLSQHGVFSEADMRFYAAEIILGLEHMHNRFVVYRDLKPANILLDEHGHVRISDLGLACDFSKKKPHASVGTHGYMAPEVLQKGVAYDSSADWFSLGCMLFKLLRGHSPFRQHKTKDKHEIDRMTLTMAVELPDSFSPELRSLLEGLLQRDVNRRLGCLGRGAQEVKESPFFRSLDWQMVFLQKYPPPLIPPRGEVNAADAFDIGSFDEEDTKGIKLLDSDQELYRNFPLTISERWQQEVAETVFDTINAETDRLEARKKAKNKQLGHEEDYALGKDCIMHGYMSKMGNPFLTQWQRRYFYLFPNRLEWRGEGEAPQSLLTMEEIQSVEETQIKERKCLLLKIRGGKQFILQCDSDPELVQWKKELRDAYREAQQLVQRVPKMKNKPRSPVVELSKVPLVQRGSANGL

[10] = target: Beta-2 adrenergic receptor (Homo sapiens) (UniProt P07550); experiment: agonist-induced loss of surface beta2AR – cell-based, FAP fluorogen, flow cytometry, validation set, pilot screen (AID 504459;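 active means percent response above 42, roughly 3 SD of non-fluorescent test compounds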;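 further: agonist-driven loss of surface beta2AR via internalization measured by FAP dye flow cytometry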); conditions: Am2.2-beta2AR cells, at 10 µM, stronger effect = higher value
Beta-2 adrenergic receptor (Homo sapiens), sequence (P07550 whole entry, looked up): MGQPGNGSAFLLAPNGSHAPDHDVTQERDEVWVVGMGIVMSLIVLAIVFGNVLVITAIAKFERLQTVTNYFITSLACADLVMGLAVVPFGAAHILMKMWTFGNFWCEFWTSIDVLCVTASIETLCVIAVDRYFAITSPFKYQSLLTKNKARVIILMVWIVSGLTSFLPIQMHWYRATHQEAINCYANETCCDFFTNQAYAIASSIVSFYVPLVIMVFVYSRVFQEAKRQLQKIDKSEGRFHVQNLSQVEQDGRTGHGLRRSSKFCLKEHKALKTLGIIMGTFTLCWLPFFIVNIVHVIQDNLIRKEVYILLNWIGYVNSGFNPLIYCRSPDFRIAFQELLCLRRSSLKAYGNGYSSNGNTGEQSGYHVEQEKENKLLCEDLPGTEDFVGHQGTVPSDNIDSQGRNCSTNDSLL

[11] = target: AP-2 complex subunit beta (Homo sapiens) (UniProt P63010); experiment: beta-arrestin/AP2 interaction blockers – biochemical, validation set, GST-AP2 beads, flow cytometry, pilot screen (AID 504541;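 active means inhibition above 54%, about 3 SD of non-fluorescent compounds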;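 further: AP2 carries R879A mutation and is captured from E. coli lysate; bead-bound FITC arrestin peptide fluorescence measuring arrestin peptide binding to AP2; 0% = DMSO wells and 100% = excess unlabeled arrestin peptide control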); conditions: FITC arrestin peptide, at 10 µM, stronger effect = higher value, AP2 beta2 appendage fragment, R879A mutant
AP-2 complex subunit beta (Homo sapiens), sequence (P63010 whole entry, looked up, the tested form may be a part, one chain of several): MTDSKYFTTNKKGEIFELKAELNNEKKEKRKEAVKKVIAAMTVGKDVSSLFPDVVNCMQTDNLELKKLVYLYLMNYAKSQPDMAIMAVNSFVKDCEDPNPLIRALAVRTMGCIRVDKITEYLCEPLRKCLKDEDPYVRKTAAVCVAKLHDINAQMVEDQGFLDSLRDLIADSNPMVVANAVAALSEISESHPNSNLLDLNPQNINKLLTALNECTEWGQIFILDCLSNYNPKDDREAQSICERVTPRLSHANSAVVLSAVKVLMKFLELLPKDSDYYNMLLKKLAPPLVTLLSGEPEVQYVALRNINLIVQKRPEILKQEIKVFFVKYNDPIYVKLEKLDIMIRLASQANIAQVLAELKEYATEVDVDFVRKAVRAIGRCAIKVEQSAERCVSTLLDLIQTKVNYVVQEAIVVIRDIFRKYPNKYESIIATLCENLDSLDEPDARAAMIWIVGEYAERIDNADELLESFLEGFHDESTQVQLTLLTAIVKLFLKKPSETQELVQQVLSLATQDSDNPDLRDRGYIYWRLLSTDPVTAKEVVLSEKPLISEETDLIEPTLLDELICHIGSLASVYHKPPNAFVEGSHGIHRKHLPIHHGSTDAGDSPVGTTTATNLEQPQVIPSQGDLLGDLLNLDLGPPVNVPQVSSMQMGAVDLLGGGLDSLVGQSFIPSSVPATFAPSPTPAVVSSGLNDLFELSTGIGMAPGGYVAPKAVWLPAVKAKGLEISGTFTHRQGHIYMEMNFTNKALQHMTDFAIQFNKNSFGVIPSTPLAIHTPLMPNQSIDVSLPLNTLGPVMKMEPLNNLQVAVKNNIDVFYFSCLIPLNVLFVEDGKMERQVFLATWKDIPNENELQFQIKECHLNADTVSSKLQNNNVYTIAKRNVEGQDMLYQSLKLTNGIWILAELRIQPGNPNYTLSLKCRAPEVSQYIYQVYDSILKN

[12] = cytosolic pH regulators acting via V-ATPase – S. cerevisiae, pHLuorin, HTS validation (AID 504600; in the data active means response above about 15%;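 further: plate controls were DMSO for no effect and reference compound for full effect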); conditions: V-ATPase proton transport, at 10 µM, stronger effect = higher value
[13] = test system: anti-desmoglein-3 scFv antibody binding to human DSG3; experiment: blockers of pathogenic pemphigus antibody–desmoglein-3 binding – biochemical, validation compound set, bead-based, flow cytometry, pilot screen (AID 588368); conditions: Protein G beads, DSG3-Fc, scFv-GFP binding, at 10 µM, stronger effect = lower value;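 further: signal is the median channel fluorescence of bead-bound GFP antibody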
[14] = Nile Red efflux blockade in pump-expressing yeast – validation compound set, multiplex, phenotypic, pilot screen (AID 588506;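 active means efflux inhibition above 0.42, the validation set average plus 4 SD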;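 further: Nile Red retained in cells so higher fluorescence means more efflux inhibition; 0 = negative control wells and 1 = enniatin B 25 µM full block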); conditions: S. cerevisiae pump-expressing triplex, Nile Red efflux flow cytometry; at 10 µM; stronger effect = higher value; the pumps come from Candida albicans
[15] = target: ATP-binding cassette sub-family B member 6 (Homo sapiens) (UniProt Q9NP58); experiment: blockers of ABCB6-driven porphyrin uptake – K562-ABCB6 cells, flow cytometry, validation set, pilot screen (AID 588550;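 active means inhibition above the screen-wide mean plus 3 SD, about 51%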;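 further: 0% = DMSO wells and 100% = benzethonium chloride 70 µM positive control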); conditions: K562-ABCB6 porphyrin accumulation, 1 h, at 10 µM, stronger effect = higher value
ATP-binding cassette sub-family B member 6 (Homo sapiens), sequence (Q9NP58 whole entry, looked up): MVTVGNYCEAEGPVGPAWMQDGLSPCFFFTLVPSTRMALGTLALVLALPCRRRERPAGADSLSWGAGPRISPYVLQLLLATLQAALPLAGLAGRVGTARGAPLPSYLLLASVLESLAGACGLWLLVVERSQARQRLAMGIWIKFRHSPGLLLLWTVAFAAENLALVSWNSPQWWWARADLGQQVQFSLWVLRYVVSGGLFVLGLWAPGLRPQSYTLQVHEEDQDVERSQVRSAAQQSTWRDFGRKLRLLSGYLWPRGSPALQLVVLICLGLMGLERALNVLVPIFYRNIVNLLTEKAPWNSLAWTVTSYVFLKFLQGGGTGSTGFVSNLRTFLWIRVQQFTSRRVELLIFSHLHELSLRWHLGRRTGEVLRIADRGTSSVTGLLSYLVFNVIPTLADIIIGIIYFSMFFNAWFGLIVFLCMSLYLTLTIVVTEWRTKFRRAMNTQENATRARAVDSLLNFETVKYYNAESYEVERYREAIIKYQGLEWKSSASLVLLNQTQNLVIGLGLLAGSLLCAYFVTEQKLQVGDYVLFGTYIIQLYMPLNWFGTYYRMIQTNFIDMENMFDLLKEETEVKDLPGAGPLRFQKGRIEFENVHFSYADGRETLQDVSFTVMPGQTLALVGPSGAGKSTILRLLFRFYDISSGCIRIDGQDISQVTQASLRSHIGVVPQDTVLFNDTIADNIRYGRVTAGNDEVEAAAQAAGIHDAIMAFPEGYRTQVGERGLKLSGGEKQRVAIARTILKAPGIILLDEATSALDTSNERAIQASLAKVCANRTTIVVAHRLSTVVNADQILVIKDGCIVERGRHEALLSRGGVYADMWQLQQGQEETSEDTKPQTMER

[16] = AML differentiation inducers, ER-HoxA9 marrow cells – cell-based, GFP/MAC1 double positive, flow cytometry, validation set, primary screen (AID 588685;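 active means differentiation response of at least 50%, scaled between solvent and reference control, from cells with both markers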;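 further: compound exposure lasts four days before antibody staining and flow analysis; 0% = DMSO wells and 100% = 5 µM fulvestrant positive control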); conditions: stronger effect = higher value, normalized: vehicle 0, fulvestrant 100

SMILES	percent of DMSO control GFP [1]	GFP response vs DMSO [2]	percent response of DMSO control [3]	GFP response vs DMSO [4]	GFP response, % of DMSO [5]	double positive events [6] [%]	vesicle binding response [6]	inhibition [7]	superoxide response (% of plate) [8]	aptamer binding inhibition [9]	response [10]	inhibition [11]	response [12]	binding (% of control) [13]	efflux inhibition (fraction of control) [14]	inhibition [15]	differentiation response [16]
C[N+]1(C2CCC3CCCC2C3O)CCCCC1 (stereo not drawn)	108% (inactive)	100% (inactive)	115% (inactive)	82.8% (inactive)	103% (inactive)	64.9	326% (inactive)	-2.53% (inactive)	94.2% (inactive)	1% (inactive)	-9.71% (inactive)	-10.4% (inactive)	3.03% (inactive)	99.3% (inactive)	-0.1 (inactive)	32% (inactive)	4.15% (inactive)
COc1ccc(CNC(=O)N[C@H](C(=O)O)C(C)C)cc1OC	92.6% (inactive)	119% (inactive)	111% (inactive)	81.4% (inactive)	89.8% (inactive)	53.2	186% (inactive)	-9.06% (inactive)	112% (inactive)	-5% (inactive)	-4.83% (inactive)	-15.3% (inactive)	1.94% (inactive)	98.1% (inactive)	0.3 (inactive)	3% (inactive)	7.37% (inactive)
CCOC(=O)C1C(=O)OC2(CCOC(C)(C)C2)C1C(=O)OCC (stereo not drawn)	109% (inactive)	108% (inactive)	102% (inactive)	125% (inactive)	108% (inactive)	70.8	8780% (inactive)	10.5% (inactive)	102% (inactive)	5% (inactive)	16.1% (inactive)	-2.89% (inactive)	-6.07% (inactive)	102% (inactive)	0.15 (inactive)	6% (inactive)	-4% (inactive)
Cc1cnc(N)c2c(=O)oc3ccccc3c12	99.8% (inactive)	100% (inactive)	105% (inactive)	96.6% (inactive)	95.3% (inactive)	61.2	275% (inactive)	-8.75% (inactive)	98.8% (inactive)	4% (inactive)	-6.01% (inactive)	-2.59% (inactive)	-3.82% (inactive)	97.1% (inactive)	-0.01 (inactive)	-2% (inactive)	-6.6% (inactive)
COC(=O)C1=CN(Cc2cccs2)C=C(C(=O)OC)C1c1cccc(Cl)c1	103% (inactive)	107% (inactive)	98.2% (inactive)	92.3% (inactive)	97.2% (inactive)	61.5	186% (inactive)	14% (inactive)	103% (inactive)	5% (inactive)	9.92% (inactive)	2.7% (inactive)	-0.61% (inactive)	99.5% (inactive)	0.26 (inactive)	6% (inactive)	6.49% (inactive)
Cc1ccc(S(=O)(=O)NC(C(=O)Oc2cc3oc(=O)cc(C)c3cc2Cl)C(C)C)cc1 (stereo not drawn)	102% (inactive)	102% (inactive)	97.7% (inactive)	103% (inactive)	111% (inactive)	62.7	264% (inactive)	3.99% (inactive)	98.7% (inactive)	3% (inactive)	-20.1% (inactive)	-3.53% (inactive)	1.33% (inactive)	98.7% (inactive)	0.21 (inactive)	7% (inactive)	-0.06% (inactive)
CC(=O)N(C(C)=O)c1nc2nc(C)cc(C)n2n1	94.6% (inactive)	133% (inactive)	110% (inactive)	86.4% (inactive)	107% (inactive)	67.9	236% (inactive)	0.64% (inactive)	98.5% (inactive)	6% (inactive)	-13.9% (inactive)	-10.8% (inactive)	-0.39% (inactive)	102% (inactive)	-0.13 (inactive)	11% (inactive)	-6.55% (inactive)
CCOC(=O)C1=C(N)Oc2c(c(=O)[nH]c3ccccc23)C1c1ccccc1 (stereo not drawn)	100% (inactive)	106% (inactive)	91% (inactive)	112% (inactive)	107% (inactive)	57.2	179% (inactive)	0.94% (inactive)	103% (inactive)	6% (inactive)	3.69% (inactive)	1.81% (inactive)	1.75% (inactive)	104% (inactive)	0.01 (inactive)	7% (inactive)	-0.8% (inactive)
Clc1ccc2c(c1)[C@H]1OCC[C@H]1[C@@H](c1ccco1)N2	108% (inactive)	105% (inactive)	107% (inactive)	113% (inactive)	88.8% (inactive)	54.8	144% (inactive)	1.59% (inactive)	103% (inactive)	-1% (inactive)	3.26% (inactive)	3.61% (inactive)	3.05% (inactive)	104% (inactive)	0.27 (inactive)	-23% (inactive)	-16.3% (inactive)
